# Source: PubChem BioAssay AID602393 (Broad Institute, 2012)
# In all, about 350,000 compounds went through this assay and about 7,000 (2%) were called active. Cut-off read from the data, not from the text of the source: active = activation above about 40%; inconclusive = no clear call, values can overlap the other calls; inactive = below that. Shown is part of a subset that was picked to be rich in actives.
# Assay: Bmi1 luciferase reporter increase in mESCs, primary screen, esBAF inhibitor project, mouse ES cells, Bmi1 luciferase knock-in, single point (AID 602393);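 note: 0% = median of the plate's neutral control wells and 100% = double that signal; a rise in the Bmi1 reporter signal indicates esBAF inhibition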
# Details: 24 h, at 12.5 µM, hits give high values, 100% = twice the neutral-well signal
row,SMILES,reporter increase
1,Cc1ccc(NC(=O)COc2ccc(/C=N\NC(=O)c3cccnc3)cc2)cc1C,1.32% (inactive)
2,CNC[C@H]1OCCCC[C@@H](C)Oc2ccc(NC(=O)c3ccccc3)cc2C(=O)N([C@@H](C)CO)C[C@H]1C,9.15% (inactive)
3,COc1cc(NC(=O)CCNC(=O)Cn2ccc3ccccc3c2=O)cc(OC)c1OC,52.2% (active)
4,NS(=O)(=O)c1ccc(NS(=O)(=O)/C=C/c2ccccc2)cc1,-2.76% (inactive)
5,O=C(Nc1ccccc1N1CCOCC1)c1csc2c1CCCC2,2.6% (inactive)
6,COc1ccc(C(=O)Nc2ccc(C3(C#N)CCCC3)cc2)cc1OC,44% (active)
7,CC(C)C1CCN(C(=O)C2CCC(=O)N(C3CCCCCC3)C2)CC1 (stereo not given),55.6% (active)
8,CC(C)(C)c1ccc(C(=O)NNC(=O)Cc2ccccc2)cc1,49% (active)
9,CCOc1cccc(C(=O)Nc2cnn(Cc3ccccc3)c2)c1,13% (inactive)
10,COc1ccccc1S(=O)(=O)Nc1ccc2c(c1)C(=O)N(C)C[C@H](OC)[C@H](C)CN[C@H](C)CO2,-6.13% (inactive)
11,CCC(=O)N(C)C[C@@H]1Oc2ncc(/C=C/c3ccccc3)cc2C(=O)N([C@@H](C)CO)C[C@H]1C,-3.12% (inactive)
12,O=S(=O)(Nc1ccc2cn[nH]c2c1)c1ccccc1,-0.15% (inactive)
13,CC(C)NC(=O)Nc1ccc2c(c1)C(=O)N([C@@H](C)CO)C[C@H](C)[C@@H](CN(C)C(=O)Nc1ccc(F)cc1)OCCCC[C@H](C)O2,11.9% (inactive)
14,CCOc1ccc(N(CC(=O)NCCc2ccc(F)cc2)S(=O)(=O)c2ccccc2)cc1,1.13% (inactive)
15,O=C(CN1CCN(c2ccc(F)cc2)CC1)Nc1cccc(C(F)(F)F)c1,-10.4% (inactive)
16,CCCNC(=O)N[C@H]1C=C[C@@H](CC(=O)NC2CCCCC2)O[C@H]1CO,0.216% (inactive)
17,C=CCSc1nnc(N2C(=O)C(O)=C(C(=O)c3ccco3)C2c2ccc(F)cc2)s1 (stereo not given),10.6% (inactive)
18,Cc1noc(C)c1NC(=O)N(C)C[C@@H]1Oc2ccc(NS(C)(=O)=O)cc2C(=O)N([C@H](C)CO)C[C@@H]1C,-2.07% (inactive)
19,CNC(=O)C[C@H]1CC[C@H]2[C@@H](COc3ccc(NC(=O)c4cccc(OC)c4)cc3C(=O)N2C)O1,4.25% (inactive)
20,COc1ccccc1S(=O)(=O)N1CC[C@H]2[C@@H](CO)N(C)c3ccc(C#Cc4ccccc4)cc3[C@H]21,-3.04% (inactive)
21,O=C(C[C@@H]1C=C[C@@H](NS(=O)(=O)c2ccccc2)[C@@H](CO)O1)NCc1ccccc1F,-1.71% (inactive)
22,C[C@@H]1CN([C@H](C)CO)S(=O)(=O)c2ccc(-c3cccc(F)c3)cc2O[C@H]1CN(C)S(=O)(=O)c1ccc(F)cc1,10% (inactive)
23,CCCN(C)C[C@H]1OCCCC[C@@H](C)Oc2ccc(NC(=O)CCC(F)(F)F)cc2C(=O)N([C@H](C)CO)C[C@H]1C,3.13% (inactive)
24,COCc1cn(CC[C@H]2CC[C@H](NC(=O)Cc3cccnc3)[C@H](CO)O2)nn1,1.37% (inactive)
25,O=C(C[C@@H]1CC[C@H]2NC[C@H](O)COC[C@@H]2O1)NCCN1CCCCC1,6.52% (inactive)
